This note sets out measurements from the supplement of paper PMC10338343.

The test system of experiment [1] is MILI (PIWIL2) piRISC loaded with L1MC piRNA (26 nt). As to the kind of experiment: pre-steady-state target cleavage rate (min^-1); guide: L1MC piRNA 5'p-UAACUAAAUACUAUGCAAGCUGUAGG; higher = faster piRNA-guided slicing of the target. Particulars: auxiliary factor: 500 nM mouse GTSF1. In short, it runs like this:
(§1)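 In HEPES–potassium acetate buffer at 33 °C, […] transcribed, DNA-blocked target RNA library was mixed with 1 nM active affinity-purified piRISC carrying one synthetic guide, with or without 500 nM GTSF1 partner protein, for 0–8 or 0–960 min. Uncleaved targets were sequenced and normalised to depth and to weakly complementary targets; three trials were pooled and k3 was capped at 0.0001 min^-1. The pre-steady-state cleavage rate followed from a burst-and-steady-state fit.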

For experiment [2], the system named is EfPiwi piRISC loaded with L1MC piRNA (26 nt). Briefly: pre-steady-state target cleavage rate (min^-1); auxiliary factor: 500 nM Ephydatia muelleri Gtsf1; guide: L1MC piRNA 5'p-UAACUAAAUACUAUGCAAGCUGUAGG; MIWI and MILI are mouse PIWI proteins and EfPiwi is from a freshwater sponge; tags in brackets are library labels; higher = faster piRNA-guided slicing of the target. In short, it runs like this:
as §1

± gives the standard deviation.

Take UCCUGCUACAGCUUGCAUAGUAAUUAGUAA: the “pre-steady-state target cleavage rate” value was determined as 0.133 ± 0.025 in experiment [1] and 0.00441 ± 0.0018 in experiment [2].

For UCCUCCUACAGCUUGCAUAGAAUUUAGUUA, the entries for the “pre-steady-state target cleavage rate” value in experiment [1] and in experiment [2] were 0.1 ± 0.021 and 0.0078 ± 0.0023, respectively.

For UCCUGGAACUGCUUGCAUAGUAUUUAGAAA, the “pre-steady-state target cleavage rate” value in experiment [1] was found to be 0.103 ± 0.019; in experiment [2] it was 0.00485 ± 0.0026.

Take UCCUGCAUCAGCUUGCAUAGUAUUUUCAAA: the “pre-steady-state target cleavage rate” value in experiment [1] is 0.118 ± 0.029; in experiment [2] it was 0.00236 ± 0.0016.

With UCCUGGAUGUGCUUGCAUAGUAUUUAGAUUA, the “pre-steady-state target cleavage rate” value in experiment [1] stood at 0.0647 ± 0.016; in experiment [2], 0.00327 ± 0.0022.

UCCUCCUACAGCUUGCAUAGUUAUUAGAAA: the figures for the “pre-steady-state target cleavage rate” value in experiment [1] and in experiment [2] were 0.0109 ± 0.0053 and 0.00348 ± 0.0028, respectively.

Consider UCCUCCUACAGCUUGGAUAGUAUUUAGAUA, for which the “pre-steady-state target cleavage rate” value in experiment [1] was 0.139 ± 0.019; in experiment [2] it was 0.00474 ± 0.0018.

Consider UCCUCCAUCAGCUUGCAUAGUAUUUAGAAA, for which the “pre-steady-state target cleavage rate” value in experiment [1] was found to be 0.0615 ± 0.017; in experiment [2], 0.00539 ± 0.0026.

UCCUGGAUCAGCUUGCAUAGAAUUUAGAUA: the “pre-steady-state target cleavage rate” value in experiment [1] was determined as 0.0147 ± 0.0059; in experiment [2], 0.0036 ± 0.0019.

As to UCCUGCUACAGCUUGCAUUGUAUUUAGAAA, the “pre-steady-state target cleavage rate” value in experiment [1] amounted to 0.111 ± 0.03; in experiment [2], 0.00474 ± 0.0017.

Regarding UCCUGGAUGUCCAUUGCAUAGUAUUUAGUUA, the “pre-steady-state target cleavage rate” value in experiment [1] is 0.127 ± 0.032; in experiment [2], 0.00326 ± 0.0022.

Consider UCCUGGAUCAGGUUGCAUAGUAUUUAGAAA, for which the “pre-steady-state target cleavage rate” value is 0.185 ± 0.029 in experiment [1] and 0.00341 ± 0.0019 in experiment [2].

Turning to UCCUCCUACAGCUUGCAUAUUAUUUAGUUA, the “pre-steady-state target cleavage rate” value in experiment [1] came to 0.0824 ± 0.011; in experiment [2], 0.0783 ± 0.025.

In the case of UCCUCGAACAGCUUGCAUAGUAUUUUCAAA, the “pre-steady-state target cleavage rate” value in experiment [1] was 0.102 ± 0.021; in experiment [2] it was 0.00321 ± 0.0022.

As to UCCUGGUACAGCUUGCAUUGUAUUUAGAUA, the results for the “pre-steady-state target cleavage rate” value in experiment [1] and in experiment [2] were 0.0565 ± 0.016 and 0.00292 ± 0.0018, respectively.

UCCUGCAACAGCUUGCAUAGUAUUUACAAA: the “pre-steady-state target cleavage rate” value in experiment [1] was found to be 0.232 ± 0.053; in experiment [2], 0.00305 ± 0.0022.

As for UCCUGCUACAGCUUGCAUAGAAUUUUGUUA, the results for the “pre-steady-state target cleavage rate” value in experiment [1] and in experiment [2] were 0.06 ± 0.013 and 0.00457 ± 0.0019, respectively.

On to UCCUCCUACAGCUUGCAUAGUAAAAACAAA, for which the “pre-steady-state target cleavage rate” value in experiment [1] was 0.0836 ± 0.022; in experiment [2] it was 0.00389 ± 0.0036.

Take UCCUGCUACAGCUUGCAUAGUAUUUAGUA: the “pre-steady-state target cleavage rate” value came to 0.335 ± 0.07 in experiment [1] and 0.00529 ± 0.0019 in experiment [2].

In the case of UCCUGGAUCAGCUUGCUUAGUAUUUACAAA, the “pre-steady-state target cleavage rate” value is 0.0696 ± 0.019 in experiment [1] and 0.00612 ± 0.0047 in experiment [2].

UCCUGGAUGUGCUUGCAUAGUAUUUGAGUUA: the entries for the “pre-steady-state target cleavage rate” value in experiment [1] and in experiment [2] were 0.123 ± 0.024 and 0.0118 ± 0.0069, respectively.

For UCCUCCUACAGCUUGCAUAGUAAUUAGUAA, the entries for the “pre-steady-state target cleavage rate” value in experiment [1] and in experiment [2] were 0.141 ± 0.021 and 0.0063 ± 0.0029, respectively.

Take UCCUGGAACAGCUUGCCAUAGUAUUUAGUUA: the figures for the “pre-steady-state target cleavage rate” value in experiment [1] and in experiment [2] were 0.163 ± 0.018 and 0.0042 ± 0.0019, respectively.

For UCCUGGAUGUGCUUGCAUAGUAUUUAGAAA, the results for the “pre-steady-state target cleavage rate” value in experiment [1] and in experiment [2] were 0.0532 ± 0.013 and 0.00293 ± 0.0018, respectively.

With UCCUGCUACAGGUUGCAUAGUAUUUAGAAA, the “pre-steady-state target cleavage rate” value in experiment [1] came to 0.0337 ± 0.011; in experiment [2] it was 0.00261 ± 0.0014.

As to UCCUGGUACAGCUUGCUUAGUAUUAAGUUA, the “pre-steady-state target cleavage rate” value is 0.163 ± 0.041 in experiment [1] and 0.00311 ± 0.0027 in experiment [2].

As to UCCUGGAUCAGCUUGCAUAGUAUUUGUUA, the entries for the “pre-steady-state target cleavage rate” value in experiment [1] and in experiment [2] were 0.145 ± 0.023 and 0.00326 ± 0.0029, respectively.

As for UCCUGGAUCAGCUUGCAUAGUAUUUUGAUA, the “pre-steady-state target cleavage rate” value in experiment [1] is 0.0355 ± 0.013; in experiment [2], 0.00716 ± 0.003.

As for UCCUGCUACAGCUUGCAUAGUAUUAACUUA, the “pre-steady-state target cleavage rate” value was determined as 0.0306 ± 0.0076 in experiment [1] and 0.00397 ± 0.0027 in experiment [2].

Regarding UCCUCCUACAGCUUGCAGUAGUAUUUAGUUA, the “pre-steady-state target cleavage rate” value stood at 0.0101 ± 0.0053 in experiment [1] and 0.00539 ± 0.0033 in experiment [2].

Take UCCUCCUAGAGCUUGCAUAGUUUUUAGUUA: the results for the “pre-steady-state target cleavage rate” value in experiment [1] and in experiment [2] were 0.0719 ± 0.011 and 0.00428 ± 0.0017, respectively.
